Records with an inconclusive call do not appear. The source made the active and inactive calls. The calls were made as follows, unless noted: active = hit-call score of the fitted dose curve at least 0.9, where 1 is the maximum; inactive = score below 0.9.

Test [1] can be described thus: ATG_NFI_CIS: Attagene CIS-FACTORIAL HepG2 Assay for human Nuclear Factor I (NFI) (AID 2282989). The settings on record: HepG2 cis-regulatory reporter, NFI response element transcription; actives raise or lower the signal. In outline:
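After transient transfection of HepG2 with cis-promoter reporter constructs and 24 h dosing, RNA is reverse-transcribed, amplified, 6-FAM end-labelled and HpaI-digested before capillary analysis. Bidirectional curve fitting against DMSO.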

Test [2] has as its target Myc proto-oncogene protein (Homo sapiens) (UniProt P01106). The experiment in a line: ATG_Myc_CIS: Attagene CIS-FACTORIAL HepG2 Assay for human Myelocytomatosis (Myc) Proto-Oncogene Transcription Factor (AID 2282990). The settings on record: HepG2, Attagene cis-reporter transcription factor activity; actives raise or lower the signal. In short, it runs like this:
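Fluorescence intensity of reporter-specific cDNA fragments, separated by capillary electrophoresis, gives the signal. Transfected HepG2 cells carrying cis-promoter reporter constructs are incubated with compound for 24 h; DMSO serves as baseline.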

The nature of test [3]: ATG_NF_kB_CIS: Attagene CIS-FACTORIAL HepG2 Assay for human Nuclear Factor Kappa B (NF-kB) (AID 2282991). The settings on record: HepG2 Attagene cis-factorial NF-kB reporter mRNA; actives raise or lower the signal. In short, it runs like this: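 After 24 h compound incubation, transfected HepG2 cells yield total RNA; reporter cDNA is PCR-amplified, end-labelled with 6-FAM, HpaI-digested and analysed on a genetic analyser. Endogenous factor activity, DMSO-referenced bidirectional fit.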

A short description of test [4]: ATG_NRF2_ARE_CIS: Attagene CIS-FACTORIAL HepG2 Assay for human Nuclear Factor Erythroid 2 Related Factor 2 (NFR2) response to Antioxidant Response Elements (ARE) (AID 2282992). The settings on record: HepG2 Attagene ARE/NRF2 reporter, transcription factor activity; actives raise or lower the signal. In short, it runs like this:
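Cis-factorial assay: transfected HepG2 reporter library, 24 h dosing, mRNA readout via RT-PCR/CE; DMSO-referenced bidirectional analysis.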

A short description of test [5]: ATG_Oct_MLP_CIS: Attagene CIS-FACTORIAL HepG2 Assay for human Octamer-Binding Transcription Factor (Oct) (AID 2282993). The settings on record: HepG2 Attagene cis-factorial Oct reporter, mRNA; actives raise or lower the signal. In short, it runs like this:
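Cells of the HepG2 line express promoter-controlled reporter sequences whose mRNA levels, after 24 h treatment, are measured by RT-PCR and capillary electrophoresis. Increases and decreases are scored relative to DMSO.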

Test [6] concerns the target Cellular tumor antigen p53 (Homo sapiens) (UniProt P04637). In words: ATG_p53_CIS: Attagene CIS-FACTORIAL HepG2 Assay for human p53 Transcription Factor (AID 2282994). The settings on record: HepG2 p53 cis-element reporter, Attagene mRNA; actives raise or lower the signal. In outline:
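Using HepG2 hepatoma cells carrying cis-acting multiplexed reporters, mRNA induction is detected after a 24 h exposure. Gain- and loss-of-signal responses are fitted relative to DMSO-treated cells.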

Test [7] addresses human Peroxisome Proliferator-activated Receptor alpha (PPARa), PPARA (gene 5465) (UniProt Q07869). The experiment in a line: ATG_PPARa_TRANS: Attagene TRANS-FACTORIAL HepG2 Assay for human Peroxisome Proliferator-activated Receptor alpha (PPARa) (AID 2283001; active = hit-call score of the fitted dose curve at least 0.9, where 1 is the maximum). In outline: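 Measures transcriptional activity of an exogenous chimeric PPARa-Gal4 protein in transiently transfected HepG2 cells after 24 h dosing. Reporter mRNA quantified via RT-PCR and capillary electrophoresis; DMSO served as negative control.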

Test [8] has as its target human Peroxisome Proliferator-activated Receptor delta (PPARd), PPARD (gene 5467) (UniProt Q03181). In words: ATG_PPARd_TRANS: Attagene TRANS-FACTORIAL HepG2 Assay for human Peroxisome Proliferator-activated Receptor delta (PPARd) (AID 2283002; active = hit-call score of the fitted dose curve at least 0.9, where 1 is the maximum). In short, it runs like this: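 Fluorescence from capillary electrophoresis of labelled RT-PCR reporter fragments gives the signal; DMSO sets baseline. Cells: HepG2 transiently carrying GAL4-UAS reporter units plus chimeric nuclear receptor-Gal4 proteins, exposed to chemicals for 24 h.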

Test [9] has as its target human Retinoic Acid Receptor beta (RARb), RARB (gene 5915) (UniProt P10826). The experiment in a line: ATG_RARb_TRANS: Attagene TRANS-FACTORIAL HepG2 Assay for human Retinoic Acid Receptor beta (AID 2283004; active = hit-call score of the fitted dose curve at least 0.9, where 1 is the maximum). In outline:
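HepG2 cells transiently transfected with multiplexed GAL4-UAS reporter units expressing chimeric NR–Gal4 fusions; 24 h compound exposure. Reporter mRNA quantified by RT-PCR, 6-FAM labelling, HpaI digestion and capillary electrophoresis; gain-of-signal fitted against DMSO baseline.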

The target in test [10] is Retinoic acid receptor alpha (Homo sapiens) (UniProt P10276). In words: ATG_RARa_TRANS: Attagene TRANS-FACTORIAL HepG2 Assay for human Retinoic Acid Receptor alpha (RARa) (AID 2283005; active = hit-call score of the fitted dose curve at least 0.9, where 1 is the maximum). In short, it runs like this: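 HepG2 transiently transfected with multiplex GAL4-UAS reporter units including a human RARa–GAL4 chimera; 24 h compound exposure. Reporter mRNA quantified by RT-PCR, 6-FAM labeling and capillary electrophoresis; gain of signal versus DMSO.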

Test [11] concerns the target Nuclear receptor subfamily 1 group I member 2 (Homo sapiens) (UniProt O75469). In words: ATG_PXR_TRANS: Attagene TRANS-FACTORIAL HepG2 Assay for human Pregnane X Receptor (PXR) (AID 2283008; active = hit-call score of the fitted dose curve at least 0.9, where 1 is the maximum). In short, it runs like this: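 Fluorescence intensity of FAM-labelled, HpaI-digested reporter amplicons, separated by capillary electrophoresis, quantifies induction. HepG2 cells with PXR-Gal4 trans-reporter system were exposed 24 h; DMSO defines baseline.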

In test [12] the target is human Retinoic Acid Receptor gamma (RARg), RARG (gene 5916) (UniProt P13631). In words: ATG_RARg_TRANS: Attagene TRANS-FACTORIAL HepG2 Assay for human Retinoic Acid Receptor gamma (RARg) (AID 2283009; active = hit-call score of the fitted dose curve at least 0.9, where 1 is the maximum). In outline: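 HepG2 cells transiently transfected with multiplexed reporter units expressing chimeric RARg-GAL4 and GAL4-UAS-driven reporters; 24 h compound exposure. Reporter mRNA quantified by RT-PCR with fluorescent labelling and capillary electrophoresis; gain-of-signal fitted relative to DMSO baseline.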

Test [13] deals with Peroxisome proliferator-activated receptor gamma (Homo sapiens) (UniProt P37231). The experiment in a line: ATG_PPARg_TRANS: Attagene TRANS-FACTORIAL HepG2 Assay for human Peroxisome Proliferator-activated Receptor-gamma (PPARg) (AID 2283007; active = hit-call score of the fitted dose curve at least 0.9, where 1 is the maximum). In outline: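 Liver-derived HepG2 cells expressing an exogenous NR-Gal4 chimera alongside GAL4-UAS reporter genes; 24 h exposure. Fluorescence of reporter RT-PCR products, separated by capillary electrophoresis, gives mRNA induction relative to DMSO.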

A short description of test [14]: BSK_3C_TissueFactor: BioMAP Diversity Plus: 3C Assay for Tissue Factor Biomarker Activity (AID 2282997). The settings on record: BioMAP 3C HUVEC, tissue factor biomarker readout; actives raise or lower the signal. In outline: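 Primary human umbilical vein endothelial cells in the 3C system were exposed to test chemical for 24 h, then Tissue Factor measured by ELISA. Activity was fitted bidirectionally against DMSO as negative control and baseline.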

Test [15] is described as follows: BSK_3C_uPAR: BioMAP Diversity Plus: 3C Assay for Urokinase-type plasminogen activator receptor (uPAR) Biomarker Activity (AID 2282998). The settings on record: BioMAP 3C HUVEC, uPAR biomarker ELISA; actives raise or lower the signal. In short, it runs like this:
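Endothelial primary cells of human umbilical vein origin received test chemical; 24 h later uPAR was assayed by ELISA. Fitting was bidirectional, DMSO as negative control.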

Test [16] is described as follows: BSK_3C_VCAM1: BioMAP Diversity Plus: 3C Assay for Vascular cell adhesion molecule 1 (VCAM1) Biomarker Activity (AID 2282999). The settings on record: BioMAP 3C HUVEC, VCAM1 ELISA, cytokine-stimulated; actives raise or lower the signal. In short, it runs like this: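 Human umbilical vein endothelial cells (3C system), biomarker read by ELISA 24 h after dosing; bidirectional fit against DMSO baseline. Cytotoxicity tracked by SRB total-protein staining in parallel cultures at biomarker time.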

The nature of test [17]: BSK_4H_Eotaxin3: BioMAP Diversity Plus: 4H Assay for Eotaxin 3 Biomarker Activity (AID 2283000). The following applies: primary human endothelial cells (HUVEC); actives raise or lower the signal. In short, it runs like this:
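HUVEC, 24 h post-dose, ELISA for Eotaxin-3/CCL26. Gain or loss of signal fitted bidirectionally vs DMSO baseline.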

Read-out in test [18]: Intercellular Adhesion Molecule 1 (ICAM1), ICAM1 (gene 3383)
The experiment in a line: BSK_3C_ICAM1: BioMAP Diversity Plus: 3C Assay for Intercellular Adhesion Molecule 1 (ICAM1) Biomarker Activity (AID 2283003). The following applies: primary human endothelial cells (HUVEC); actives raise or lower the signal. In outline: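 Primary human umbilical vein endothelial cells in the BioMAP 3C system were exposed to chemicals for 24 h, then ICAM-1 was quantified by ELISA. Activity was fitted bidirectionally against the DMSO negative control baseline.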

Test [19] in a line: BSK_3C_Proliferation: Cell Proliferation Assessment in the BioMAP Diversity Plus: 3C Assay (AID 2283006).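 Also: potency may reflect either rise or fall in cell number versus DMSO.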 The settings on record: primary human endothelial cells (HUVEC). In outline:
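Human umbilical vein endothelial cells were grown sub-confluent and exposed to chemical for 48 h, then fixed with 10% TCA and stained with 0.1% sulforhodamine B; absorbance at 560 nm gave relative cell number, fitted bidirectionally against DMSO baseline.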

Chain of human Peroxisome Proliferator-activated Receptor delta (PPARd), PPARD (gene 5467) (Q03181 whole entry, looked up, the tested form may be a part): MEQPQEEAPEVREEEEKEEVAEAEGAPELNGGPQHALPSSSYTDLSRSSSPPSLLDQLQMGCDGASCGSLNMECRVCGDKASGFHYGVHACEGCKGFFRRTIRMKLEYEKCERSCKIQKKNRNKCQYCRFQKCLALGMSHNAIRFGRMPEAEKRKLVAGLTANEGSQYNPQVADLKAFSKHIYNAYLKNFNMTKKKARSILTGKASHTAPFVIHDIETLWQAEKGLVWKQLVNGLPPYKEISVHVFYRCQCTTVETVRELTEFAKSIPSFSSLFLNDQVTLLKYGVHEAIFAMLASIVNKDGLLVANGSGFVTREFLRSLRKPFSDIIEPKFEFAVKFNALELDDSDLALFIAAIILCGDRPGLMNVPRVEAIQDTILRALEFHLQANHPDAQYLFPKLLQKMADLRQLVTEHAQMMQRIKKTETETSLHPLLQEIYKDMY
Chain of Cellular tumor antigen p53 (Homo sapiens) (P04637 whole entry, looked up): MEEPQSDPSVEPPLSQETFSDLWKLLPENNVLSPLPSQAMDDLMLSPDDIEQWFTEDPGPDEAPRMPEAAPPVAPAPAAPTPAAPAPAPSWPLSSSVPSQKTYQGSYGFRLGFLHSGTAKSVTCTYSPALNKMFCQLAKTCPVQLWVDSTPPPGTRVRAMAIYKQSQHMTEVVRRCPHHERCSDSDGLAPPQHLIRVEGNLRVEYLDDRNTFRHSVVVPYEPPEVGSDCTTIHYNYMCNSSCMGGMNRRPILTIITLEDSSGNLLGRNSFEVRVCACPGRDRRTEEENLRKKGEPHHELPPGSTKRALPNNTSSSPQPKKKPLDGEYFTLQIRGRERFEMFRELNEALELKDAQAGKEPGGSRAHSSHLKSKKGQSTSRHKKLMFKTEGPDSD
Chain of Myc proto-oncogene protein (Homo sapiens) (P01106 whole entry, looked up, the tested form may be a part): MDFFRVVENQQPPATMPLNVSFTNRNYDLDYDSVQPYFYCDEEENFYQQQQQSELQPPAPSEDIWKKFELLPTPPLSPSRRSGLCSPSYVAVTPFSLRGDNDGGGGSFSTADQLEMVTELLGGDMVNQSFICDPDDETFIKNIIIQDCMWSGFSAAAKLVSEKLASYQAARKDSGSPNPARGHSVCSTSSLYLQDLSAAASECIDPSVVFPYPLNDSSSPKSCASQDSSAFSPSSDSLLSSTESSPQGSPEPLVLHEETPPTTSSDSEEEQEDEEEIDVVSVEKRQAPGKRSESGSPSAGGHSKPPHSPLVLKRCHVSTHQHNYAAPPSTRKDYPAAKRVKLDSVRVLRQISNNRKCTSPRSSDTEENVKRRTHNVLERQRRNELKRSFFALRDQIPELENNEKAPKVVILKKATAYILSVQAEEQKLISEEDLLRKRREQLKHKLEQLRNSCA
Chain of human Peroxisome Proliferator-activated Receptor alpha (PPARa), PPARA (gene 5465) (Q07869 whole entry, looked up, the tested form may be a part): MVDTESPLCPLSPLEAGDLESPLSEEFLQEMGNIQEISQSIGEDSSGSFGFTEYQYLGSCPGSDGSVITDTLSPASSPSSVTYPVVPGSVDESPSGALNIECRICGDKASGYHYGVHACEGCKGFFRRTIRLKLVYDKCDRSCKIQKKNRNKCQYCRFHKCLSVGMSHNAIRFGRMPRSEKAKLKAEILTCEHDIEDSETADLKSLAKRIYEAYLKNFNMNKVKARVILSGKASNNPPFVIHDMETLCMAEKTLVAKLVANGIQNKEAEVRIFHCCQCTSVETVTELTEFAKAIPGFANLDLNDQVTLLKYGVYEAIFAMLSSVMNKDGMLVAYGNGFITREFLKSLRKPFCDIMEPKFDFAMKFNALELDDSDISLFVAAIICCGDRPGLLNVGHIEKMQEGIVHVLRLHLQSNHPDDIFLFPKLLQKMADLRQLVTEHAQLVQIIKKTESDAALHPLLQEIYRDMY
Chain of Nuclear receptor subfamily 1 group I member 2 (Homo sapiens) (O75469 whole entry, looked up, the tested form may be a part): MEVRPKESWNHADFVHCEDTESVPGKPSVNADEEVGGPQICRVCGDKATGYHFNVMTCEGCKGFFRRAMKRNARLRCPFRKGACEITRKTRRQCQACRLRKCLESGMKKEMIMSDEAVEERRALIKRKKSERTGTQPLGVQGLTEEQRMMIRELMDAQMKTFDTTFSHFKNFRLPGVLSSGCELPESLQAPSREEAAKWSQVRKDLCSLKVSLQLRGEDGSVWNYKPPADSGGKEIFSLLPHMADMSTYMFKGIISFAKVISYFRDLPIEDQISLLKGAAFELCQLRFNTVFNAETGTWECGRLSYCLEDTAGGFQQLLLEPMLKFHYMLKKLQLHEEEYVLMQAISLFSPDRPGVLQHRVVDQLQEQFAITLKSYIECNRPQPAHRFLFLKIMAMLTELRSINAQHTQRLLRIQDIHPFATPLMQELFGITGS
Chain of human Retinoic Acid Receptor gamma (RARg), RARG (gene 5916) (P13631 whole entry, looked up, the tested form may be a part): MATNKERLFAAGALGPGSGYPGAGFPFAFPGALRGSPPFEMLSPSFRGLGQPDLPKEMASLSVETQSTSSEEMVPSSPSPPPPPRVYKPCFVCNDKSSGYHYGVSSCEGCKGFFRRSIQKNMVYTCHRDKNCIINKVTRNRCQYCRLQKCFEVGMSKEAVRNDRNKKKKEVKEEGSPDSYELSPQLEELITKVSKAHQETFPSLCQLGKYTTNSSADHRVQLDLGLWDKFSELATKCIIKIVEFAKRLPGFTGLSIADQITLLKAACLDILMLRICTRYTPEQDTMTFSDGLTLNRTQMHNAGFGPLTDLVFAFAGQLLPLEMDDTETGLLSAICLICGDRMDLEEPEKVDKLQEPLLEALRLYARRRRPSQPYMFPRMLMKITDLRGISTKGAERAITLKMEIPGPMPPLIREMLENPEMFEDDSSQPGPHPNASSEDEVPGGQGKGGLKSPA
Chain of human Retinoic Acid Receptor beta (RARb), RARB (gene 5915) (P10826 whole entry, looked up, the tested form may be a part): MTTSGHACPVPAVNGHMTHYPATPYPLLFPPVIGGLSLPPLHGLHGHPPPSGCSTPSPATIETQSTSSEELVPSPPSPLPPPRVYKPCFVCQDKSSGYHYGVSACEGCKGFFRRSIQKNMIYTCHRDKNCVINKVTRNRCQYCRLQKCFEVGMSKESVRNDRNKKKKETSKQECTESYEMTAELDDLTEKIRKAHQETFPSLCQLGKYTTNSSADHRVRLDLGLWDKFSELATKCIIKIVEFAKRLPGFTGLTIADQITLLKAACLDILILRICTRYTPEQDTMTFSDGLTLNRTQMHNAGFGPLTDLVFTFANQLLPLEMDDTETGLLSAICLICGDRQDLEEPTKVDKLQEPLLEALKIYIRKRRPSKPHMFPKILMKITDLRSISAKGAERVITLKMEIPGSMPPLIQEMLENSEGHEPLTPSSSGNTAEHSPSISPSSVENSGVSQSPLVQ
Chain of Peroxisome proliferator-activated receptor gamma (Homo sapiens) (P37231 whole entry, looked up, the tested form may be a part): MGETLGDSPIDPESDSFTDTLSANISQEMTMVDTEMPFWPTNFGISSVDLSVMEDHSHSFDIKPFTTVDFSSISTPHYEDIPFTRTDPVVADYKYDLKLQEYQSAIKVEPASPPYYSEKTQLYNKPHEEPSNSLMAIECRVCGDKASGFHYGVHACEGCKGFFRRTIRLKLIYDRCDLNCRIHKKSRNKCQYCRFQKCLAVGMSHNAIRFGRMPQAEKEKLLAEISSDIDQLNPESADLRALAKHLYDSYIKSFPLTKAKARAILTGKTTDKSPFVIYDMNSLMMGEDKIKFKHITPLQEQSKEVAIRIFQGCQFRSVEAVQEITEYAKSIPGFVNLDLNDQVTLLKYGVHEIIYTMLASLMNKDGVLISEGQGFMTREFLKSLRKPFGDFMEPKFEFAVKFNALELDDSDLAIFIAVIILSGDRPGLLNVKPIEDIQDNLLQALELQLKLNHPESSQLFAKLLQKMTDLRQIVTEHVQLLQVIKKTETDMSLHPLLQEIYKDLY
Chain of Retinoic acid receptor alpha (Homo sapiens) (P10276 whole entry, looked up, the tested form may be a part): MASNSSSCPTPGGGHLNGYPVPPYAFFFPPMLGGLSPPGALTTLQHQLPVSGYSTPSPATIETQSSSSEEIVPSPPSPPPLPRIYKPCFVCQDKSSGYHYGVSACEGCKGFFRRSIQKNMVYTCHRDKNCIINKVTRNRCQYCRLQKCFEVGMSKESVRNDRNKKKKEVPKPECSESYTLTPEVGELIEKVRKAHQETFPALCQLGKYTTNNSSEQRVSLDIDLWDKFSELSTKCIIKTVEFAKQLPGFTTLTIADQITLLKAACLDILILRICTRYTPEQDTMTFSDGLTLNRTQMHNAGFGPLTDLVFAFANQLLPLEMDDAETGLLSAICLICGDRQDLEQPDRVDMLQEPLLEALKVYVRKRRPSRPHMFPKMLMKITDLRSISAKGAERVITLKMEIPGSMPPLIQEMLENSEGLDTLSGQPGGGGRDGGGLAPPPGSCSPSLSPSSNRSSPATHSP

For `COC(=O)c1ccc(C)cc1C1=NC(C)(C(C)C)C(=O)N1` (configuration not stated) (tested in a mixture with another compound), the outcome in [1], in [2], in test [3], in test [4], in test [5] and in test [6] was inactive.
As for `O=C(O)CCCCCCCCC(=O)O`, the outcome in [1], in test [2], in test [3], in [4], in test [5] and in test [6] was inactive.
As for `CCCCCCCCCCCCCC(=O)OCC(O)CO` (configuration not stated), the result in [1], in test [2], in test [3], in test [5], in test [6] and in test [7] was inactive. Also, the outcome in test [8], in test [9], in test [10], in test [11] and in [12] was inactive. For the same molecule, in test [4], the AC50 was 112 µM (active).
For `[O-]n1ccccc1=S.[O-]n1ccccc1=S.[Zn+2]`, the outcome in [1], in [2], in test [4], in [5], in test [6] and in test [7] was inactive. Moreover, the molecule was classed as inactive in test [8], in test [9], in test [10] and in test [13]. Also, the AC50 in test [3] was 0.999 µM (active).
Take `CCCCN(CCCC)C(=O)N(CCCC)CCCC`: the AC50 in test [1] is 60.3 µM (active); in test [2], 48.7 µM (active); in test [3], 52.8 µM (active); in test [4], 61.6 µM (active); in test [6], 33.4 µM (active); in [14] it was 6.23 µM (active). Moreover, the AC50 in test [15] is 10.7 µM (active); in test [16] it was 8.82 µM (active); in [17] it was 9.73 µM (active); in test [18] it was 10.7 µM (active); in test [19] it was 4.03 µM (active); in test [13] it was 15.9 µM (active). Moreover, the AC50 in test [11] is 0.445 µM (active). For the same molecule, the outcome in [5], in test [7], in [8] and in test [12] was inactive.

Values taken from PubChem BioAssay (EPA / NIEHS).
